# Out of some 340,000 compounds screened, about 1,400 (0.41%) were called active. Shown is part of a subset that was picked to be rich in actives. Values without a mark were called inactive.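 Rule for the calls: active = response above a set limit, near 3 SD of response in nonfluorescent compounds (cut at about 42% in these data); inactive = the rest.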
# Target: Beta-2 adrenergic receptor (Homo sapiens) (UniProt P07550)
# Test: agonist-induced loss of surface beta2AR – cell-based, FAP fluorogen, flow cytometry, primary screen (AID 504454)
# Conditions: Am2.2-beta2AR cells, FAP receptor internalization, stronger effect = higher value, concentration not given here
# Beta-2 adrenergic receptor (Homo sapiens), sequence (P07550 whole entry, looked up): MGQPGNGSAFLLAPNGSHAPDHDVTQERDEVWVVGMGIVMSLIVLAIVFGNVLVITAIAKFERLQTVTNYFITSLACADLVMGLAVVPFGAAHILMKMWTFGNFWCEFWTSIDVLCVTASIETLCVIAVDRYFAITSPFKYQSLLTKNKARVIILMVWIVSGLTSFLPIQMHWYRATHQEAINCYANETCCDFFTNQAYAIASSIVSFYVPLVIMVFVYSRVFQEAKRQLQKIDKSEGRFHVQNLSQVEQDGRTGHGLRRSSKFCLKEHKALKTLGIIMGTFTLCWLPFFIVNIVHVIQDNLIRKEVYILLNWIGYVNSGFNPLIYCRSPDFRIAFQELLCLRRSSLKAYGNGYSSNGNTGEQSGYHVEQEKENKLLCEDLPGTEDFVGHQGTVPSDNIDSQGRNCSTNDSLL
row,Compound,response
1,Clc1ccc2nc(-c3ccccc3)nc(C(Cl)Cl)c2c1,50% (active)
2,CCn1cc(/C=C(\NC(=O)c2ccc(C)cc2)C(=O)NCCN2CCOCC2)c2ccccc21,4.83%
3,O=C(/C=C/c1ccco1)NC(=S)N1CCCCC1,88.5% (active)
4,COC(=O)c1ccccc1NC(=O)C1CCN(S(=O)(=O)c2cc(OC)ccc2OC)CC1,4.15%
5,CC(C)CCNC(=O)c1ccc2c(Cl)c3c(nc2c1)CCC3,-1.39%
6,COCC1CCN(C(=O)CCc2nnc(C3(c4ccc(Cl)cc4)CCC3)o2)C1 (configuration not stated),-4.25%
7,c1ccc(CSc2ncnc3c2sc2nc(N4CCOCC4)c4c(c23)CCCC4)cc1,10.1%
8,COc1ccc(OC(C)C(=O)Nc2cccnc2)cc1 (configuration not stated),-1.88%
9,Cc1snc(SCc2c(F)cccc2Cl)c1C#N,-7.91%
10,COc1ccc(Cl)cc1NC(=O)CN1CCN(C(=O)N2CCOCC2)CC1,1.88%
11,CCOc1ccccc1N1C(=O)CC(Sc2nccc(C)n2)C1=O (configuration not stated),47.5% (active)
12,CCN(CC(=O)Nc1ccccc1C(F)(F)F)C(=O)CSCc1c(C)noc1C,-3.25%
13,CC(NC(=O)c1ccccc1C(=O)O)c1ccc(-n2ccnc2)cc1 (configuration not stated),-8.08%
14,Cc1cc(C)n(CCNS(=O)(=O)c2ccc(Cl)cc2)n1,-1.1%
15,O=C(Nc1ccc(Br)cc1)C1CCC(=O)N1Cc1ccccc1Cl (configuration not stated),-2.28%
16,COc1cc(C(C(=O)NC2CCCC2)N(C(=O)c2ccco2)c2ccccc2C(C)=O)cc(OC)c1OC (configuration not stated),2.2%
17,O=[N+]([O-])c1ccc(NC(=S)N2CCN(c3ccccn3)CC2)cc1,-2.61%
18,COc1ccc2c(c1OC)C(=O)N(c1ccc(O)cc1)C2,5.16%
19,C#CCOCCOCCOCCNc1nc(N2CCN(C(=O)[C@H](CCC(=O)O)n3cc(CN)nn3)CC2)nc(N2CCN(C(=O)[C@H](CCC(=O)O)n3cc(CN)nn3)CC2)n1,-3.45%
20,Brc1ccccc1CN1CCC(Cc2ccccc2)CC1,4.82%
21,Cn1c(=S)sc2ccc3ccccc3c21,59.5% (active)

row,Compound,response
1,COc1ccc(CC(=O)Nc2nc(-c3ccc(F)c(F)c3)cs2)cc1OC,44% (active)
2,CCN1CCN(C(=O)CSc2ccc(C)cc2)CC1,11.4%
3,COC(CNC(=O)Cn1ncc2ccsc2c1=O)OC,1.39%
4,COCCN1C(=O)c2oc3c(C)cc(C)cc3c(=O)c2C1c1cccc(O)c1 (configuration not stated),51.7% (active)
5,CCn1c(CNc2ccc(OC)cc2)nnc1SCC(=O)c1ccc(OC)cc1,6.23%
6,COc1ccnc(Oc2ccccc2)c1-c1ncn[nH]1,1.34%
7,N#CC1(NC(=O)COc2ccc3oc4ccccc4c3c2)CCCCC1,-4.35%
8,O=C(Nc1ccc(C(=O)NCc2ccccc2Cl)cc1)C1=CSCCO1,-0.39%
9,CC1=NOC(=O)/C1=C\c1ccccc1,10.9%
10,COc1cc(C#Cc2ccc3cc(CCCO)oc(=O)c3c2)cc(OC)c1,45.9% (active)
11,CS(=O)(=O)N1CCN(CC(=O)NC2CCCC2)CC1,-2.25%
12,CCOC(=O)c1cnc(SCC(=O)Nc2ccccc2C(=O)OC)nc1N,2.55%
13,O=C1C(=O)N(CC2COc3ccccc3O2)c2ccccc21 (configuration not stated),45.6% (active)
14,O=C(COc1ccccc1F)Nc1nc(-c2ccccn2)cs1,-6.34%
15,COc1ccc(CCNC(=O)c2ccc3c(c2)NC(=O)C(N2CCOCC2)S3)cc1OC (configuration not stated),3.69%
16,O=C(N/C(=C\c1ccc([N+](=O)[O-])cc1)C(=O)N1CCOCC1)c1cccc(Br)c1,3.33%
17,Oc1ccccc1C1=NN(c2ccccc2)C(c2ccccc2)C1 (configuration not stated),13.4%
18,Cc1ccccc1NC(=O)C(C)OC(=O)CCC(=O)N(CC(C)C)c1c(N)n(CC(C)C)c(=O)[nH]c1=O (configuration not stated),-6.93%
19,O=C(/C=C/c1ccc(Cl)c([N+](=O)[O-])c1)c1cccnc1,77.9% (active)
20,Cc1ccccc1OCCC(=O)OCC(=O)NCCc1ccc(S(N)(=O)=O)cc1,-1.82%
21,COc1ccc(CCOC2OC(CO)C(OC(=O)/C=C/c3ccc(O)c(OC)c3)C(O[C@H]3O[C@@H](C)[C@H](O)[C@@H](O)[C@H]3O)C2O)cc1O (some centres not stated),1.58%

# Reference: PubChem BioAssay AID504454 (NMMLSC, 2011)
